Bioassay records (PubChem BioAssay)
AmpC detergent: qHTS Inhibitors of AmpC Beta-Lactamase (assay with detergent) | Potency, µM (titrated, usually from 114 µM), most hits filed as inhibitors | 370,000 tested, 0.041% active | AmpC hydrolysis of nitrocefin, absorbance 480 nm, 0.01% Triton; note: nearly all actives have a fitted effect of over 25% in size
Target sequence (P00811 whole entry, looked up): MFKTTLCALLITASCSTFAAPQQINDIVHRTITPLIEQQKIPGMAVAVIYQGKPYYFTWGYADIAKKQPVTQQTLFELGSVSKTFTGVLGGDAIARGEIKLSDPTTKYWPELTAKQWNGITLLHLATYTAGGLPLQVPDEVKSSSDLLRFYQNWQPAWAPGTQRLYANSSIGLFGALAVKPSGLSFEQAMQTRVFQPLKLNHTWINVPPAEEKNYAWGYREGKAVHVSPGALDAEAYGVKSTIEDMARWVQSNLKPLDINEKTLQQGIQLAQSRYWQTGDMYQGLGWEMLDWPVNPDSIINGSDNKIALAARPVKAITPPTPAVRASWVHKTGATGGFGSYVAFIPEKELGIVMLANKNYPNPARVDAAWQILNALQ
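20 mM phosphate pH 7.0 + 0.01% (detergent screen) or 0.0001% Triton X-100; 5.3 nM AmpC reagent; cpd preinc 15 min RT; nitrocefin (800 uM stock) to start; A480 q20 s × 4 min; Activity was normalised to no-enzyme and no-compound control wells.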
HCMV inh: qHTS Assay for inhibitors of the human cytomegalovirus (HCMV); HFF cells, HCMV-luciferase reporter, 72 h; hits give low values; 410,000 tested, 4.5% active; AID 1259415, 2018; activity change, negative = inhibition, % at 57.5 µM; in the data active = activity change below about -60%; inconclusive = no clear call, values can overlap the other calls; inactive = above about -39%
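HFF cells seeded 16 h at 37C, treated with compounds, infected with luciferase-reporter HCMV at MOI 1 PFU/cell; luciferase read at 72 h post infection, normalized to buffer-only and Salinomycin controls.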
AmpC inh no detg: qHTS Inhibitors of AmpC Beta-Lactamase (assay without detergent); 330,000 tested, 0.52% active; AmpC nitrocefin hydrolysis, absorbance 480 nm, 0.0001% Triton; P00811; Potency, µM (highest dose often 57.1 µM), most hits filed as inhibitors; note: nearly all actives have a fitted effect of over 20% in size
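20 mM phosphate pH 7.0 + 0.01% (detergent screen) or 0.0001% Triton X-100; 5.3 nM AmpC reagent; cpd preinc 15 min RT; nitrocefin (800 uM stock) to start; A480 q20 s × 4 min; Activity was normalised to no-enzyme and no-compound control wells.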
FMDV inh: High Throughput Screening for Foot and Mouth Disease Virus Antivirals; FMDV antiviral cell-based qHTS; Potency, µM (titrated, usually from 57.9 µM), most hits filed as inhibitors; 410,000 tested, 1.2% active; AID 1159524, 2015; calls by dose curve; tested in HEK293T cells; note: read-out not given here; nearly all actives have a fitted effect of over 45% in size
HCV inh: qHTS Assay for Inhibitors of Hepatitis C Virus (HCV); Huh7.5.1 HCVcc-Cre infection, luciferase reporter, 44 h; Potency, µM (highest dose often 41.8 µM), most hits filed as inhibitors; 340,000 tested, 3.4% active
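HCVcc-Cre virus at an moi near 0.5 was added right after compound to cells cultured 4 h from seeding (1,000 cells/well). Luciferase activity was determined 44 h later, 15 min after substrate addition at RT.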
Each line names hits and unclear results; the compound was inactive in the other large screens. An excerpt weighted towards active compounds, which were near 7.3% of everything screened. Unless noted, calls come from the whole dose curve; as a rule, active = well fitted curve in the direction sought with a large enough effect; inconclusive = small, poorly fitted or top-dose-only effect, or another doubt; inactive = no such curve, though single readings can be large; an effect the other way counts as inactive or inconclusive.

CCOc1ccc(NCc2cccn2-c2nnc(N3CCC(C(=O)NCCCN4CC(C)CC(C)C4)CC3)s2)cc1 (centres undefined)	HCMV inh -85, HCV inh inconclusive
c1ccc(-c2cc3ncc4c(n3n2)-c2ccccc2OC4)cc1	none (no result: AmpC inh no detg, HCV inh)
Cc1nc(-c2c(C(F)(F)F)noc2-c2ccc(O)cc2O)cs1	HCMV inh -90.1, FMDV inh inconclusive, HCV inh inconclusive
Cc1cc(C)c(/C=N/NC(N)=O)c(C)c1/C=N/NC(N)=O	HCMV inh inconclusive
Cc1ccc(NC(=O)c2ccc(NCCN)c([N+](=O)[O-])c2)cc1Cl	AmpC detergent inconclusive, HCMV inh -81.7, HCV inh 14.1µM
COc1cccc(-c2nc(CS(=O)(=O)CC(=O)Nc3cccc(C)c3C)c(C)o2)c1	AmpC detergent inconclusive, AmpC inh no detg 44.7µM, FMDV inh inconclusive, HCV inh inconclusive
Cc1cnc(NC(=O)c2ccc(F)c(S(=O)(=O)N3CCOCC3)c2)s1	HCMV inh -105, HCV inh inconclusive
COc1ccc(NC(=S)N(CCCN2CCOCC2)Cc2cn(C)c3ccccc23)cc1OC	AmpC detergent inconclusive, HCMV inh -87, HCV inh inconclusive
CCCCOc1ccc(C(=O)Nc2ccc3c(c2)CCCN3C(=O)c2cccs2)cc1	HCMV inh -87.4, FMDV inh 25.1µM (no result: AmpC inh no detg, HCV inh)
Cc1ccc(Cl)cc1N1CCN(C(=O)C2CCN(c3nnc(-n4cccc4)s3)CC2)CC1	AmpC detergent inconclusive, HCMV inh inconclusive, AmpC inh no detg 1.78µM, FMDV inh inconclusive, HCV inh 12.6µM
Cc1n(C)c2cc(Cl)ccc2[n+]1Cc1ccccc1	HCMV inh -60.0
Oc1ccc(-c2onc(C(F)(F)F)c2-c2cscn2)c(O)c1	HCMV inh inconclusive, HCV inh inconclusive
Cc1cccc(N2CCN(C(=O)C3CCN(S(=O)(=O)c4cccc5cccnc45)CC3)CC2C)c1 (centres undefined)	FMDV inh inconclusive, HCV inh inconclusive
CCCOc1cccc(NC(=O)c2cc(C)oc2C)c1	HCMV inh inconclusive, HCV inh 10µM
CC(C)(C)c1ccc(C(=O)NCc2cccnc2)cc1	AmpC detergent inconclusive
CCOc1ccc(/C=N/NS(=O)(=O)c2ccc(C)cc2)cc1OC	none
COc1ccc(CC(=O)Nc2ccncc2Cl)cc1	HCMV inh -92.4, FMDV inh inconclusive, HCV inh 6.31µM
Cc1ccccc1OCCN1C(=O)c2ccccc2C1=O	AmpC detergent inconclusive (no result: FMDV inh)
CC(=O)c1cccc(N=Nc2c(C)[nH]c3ccccc23)c1	AmpC detergent inconclusive, HCV inh inconclusive
Cc1ccc(-c2cc(C(=O)Nc3ccncc3)c3ccccc3n2)cc1	none
CCn1cc(C(=O)NCC(C)C)c(=O)c2cc(F)c(N3CCN(C(=O)c4ccco4)CC3)cc21	HCV inh inconclusive
C=CCNc1nc(-c2ccccn2)nnc1-c1ccccc1	HCMV inh -102.9, HCV inh inconclusive
O=C(Nc1ccc(S(=O)(=O)NC2=NCCCCC2)cc1)c1ccc(Cl)c([N+](=O)[O-])c1	HCMV inh inconclusive, HCV inh inconclusive (no result: AmpC detergent)
N#Cc1ccc(C(=O)Nc2ccn(-c3ccccc3)n2)cc1	HCMV inh -74.9, HCV inh inconclusive
O=C(Nc1cccc(-c2csc(-c3ccccc3)n2)c1)c1cccs1	HCV inh 10µM (no result: FMDV inh)
CCOC(=O)c1ccc(NC(=O)Nc2ccc(OC)c(OC)c2)cc1	HCMV inh inconclusive, HCV inh 25.1µM
C(=N\Nc1cc(N2CCCCC2)ncn1)/c1ccco1	AmpC detergent inconclusive
CCOC(=O)C(C#N)C(=N)C1C(=O)OC2CCCCC21 (centres undefined)	none (no result: AmpC detergent, AmpC inh no detg, HCV inh)
COCCOC(=O)c1[nH]c2c(c1C)C(=O)CC(c1ccc(N(C)C)cc1)C2 (centres undefined)	HCV inh 13µM
Cc1cc(C)c(S(=O)(=O)NCc2ccccn2)c(C)c1	none
Cc1onc(-c2ccccc2)c1C(=O)NCCN1Cc2ccccc2OC(c2ccsc2)C1 (centres undefined)	none (no result: AmpC detergent, HCMV inh, AmpC inh no detg, HCV inh)
COc1ccc(/C=N/NC(=O)c2cccc([N+](=O)[O-])c2)cc1OC	none
COc1ccc(NC(=O)CNC(=O)c2nn(-c3ccc(OC)c(Cl)c3)c(=O)c3ccccc23)c(OC)c1	HCV inh inconclusive
CCc1cc(=O)oc2cc(C)c3c(C)coc3c12	HCV inh 11µM
O=C(Nc1ccc(N2CCN(Cc3ccccc3)CC2)cc1)c1cccnc1	HCMV inh -61
CCOC(=O)c1ccc(NC(=O)c2ccc(OC(C)C)c(OC)c2)cc1	FMDV inh 39.8µM, HCV inh inconclusive
CCOc1ccccc1NC(=O)CSc1nc(=O)[nH]c2c1CCCC2	none (no result: AmpC inh no detg, HCV inh)
CC1(C(=O)Nc2ccc3c(c2)OCCO3)CCC(=O)N1C1CC1 (centres undefined)	HCMV inh -100 (no result: AmpC detergent, AmpC inh no detg, HCV inh)
CN(C)c1ccc(-c2[nH][nH]c(=O)c2NC(=O)c2ccc3ccccc3n2)cc1	HCMV inh -63 (no result: AmpC detergent, AmpC inh no detg, HCV inh)
COc1ccc(C(=O)N2CCCC(c3cc(C(=O)Nc4ccccc4)no3)C2)cc1 (centres undefined)	HCMV inh -73 (no result: AmpC detergent, AmpC inh no detg, HCV inh)
CCCS(=O)(=O)NC(=O)C1(C)CCN(C(=O)Cc2ccc(OC)c(OC)c2)C1 (centres undefined)	none (no result: AmpC detergent, AmpC inh no detg, HCV inh)
Cc1ccc2c(c1)CCCN2C(=O)c1cccs1	none
COc1ccc(-n2c(=O)c3c4c(sc3n(Cc3ccccc3)c2=O)CCC4)c(OC)c1	HCMV inh inconclusive (no result: AmpC inh no detg, HCV inh)
Cc1ccc(C(=O)Nc2cccc(S(=O)(=O)N3CCCCC3)c2)cc1[N+](=O)[O-]	FMDV inh inconclusive, HCV inh 7.1µM
COc1ccc(C(=O)NNc2ccccc2)cc1	none
COc1ccc(NC(=O)Nc2ccc3c(c2)CCC3)c(OC)c1	AmpC detergent inconclusive, HCV inh inconclusive
COc1ccc(C(=O)/C(=C\N(C)C)n2nc(C)cc2C)cc1	none
O=C(COC(=O)CNC(=O)c1ccc([N+](=O)[O-])o1)Nc1ncc(C(F)(F)F)cc1Cl	HCV inh 2.8µM
CN(Cc1ccccc1)C(=O)c1[nH]c(C(F)(F)F)nc1-c1ccccc1	none (no result: AmpC detergent, AmpC inh no detg, HCV inh)
Oc1ccc(/C=N/Nc2nc(-c3ccc(Cl)cc3)cc(C(F)(F)F)n2)cc1	HCMV inh -76.6, AmpC inh no detg 15.8µM, FMDV inh 25.1µM, HCV inh 12.6µM
